The whole screen tested about 1,300 compounds, of which about 420 (32%) were called active. About 32% were inconclusive and are not listed. The call rests on the fitted dose curve; in most records, active means well fitted inhibition curve with a large enough effect; inconclusive means small, poorly fitted or top-dose-only effect; inactive means no such curve, though single readings can be large or run the other way. Some of the results follow. Where a call stands in place of a potency, no number is given.
Potency means the concentration at half of the fitted maximal effect.

For the experiment, the target named is C-terminal-binding protein 1 (Homo sapiens) (UniProt Q13363). Description: qHTS for Inhibitors of the Phosphatase Activity of Eya2: Carboxyl-terminal binding protein (CtBP) Counterscreen for Cherry-picked Compounds. Further: nearly all actives have a fitted effect of over 65% in size. The settings on record: purified protein-protein binding, AlphaScreen, 3 h; series mostly up to 46.1 µM. The source says:
The Eya protein family is an essential co-activator of the Six1 transcription factor. Six1 is a developmental gene that is abnormally re-expressed in a large percentage of breast cancers. This over-expression plays a causal role in the initiation and metastatic development of breast cancers. The Eya family of protein is also found to contain a unique HAD phosphatase domain with protein tyrosine phosphatase activity which can potentially play a role in Six1-mediated breast tumorigenesis. Recently, Eya2 is found to dephosphorylate the histone variant H2AX and direct cells towards DNA repair instead of apoptosis in the event of DNA damage.
A 1536 well format, fluorescence based qHTS assay was developed and used to target the phosphatase activity of Eya2 (AID 488837). In addition, a CtBP counterscreen was developed using the AlphaScreen technology to evaluate compound selectivity to target […]. The data herein reports the activity of the cherry-picked compounds against the CtBP AlphaScreen. Compounds that are active or have > 100 fold selectivity vs. the Eya2 activity were excluded for further characterization. Inactivity is the desired outcome for the CtBP counterscreen.
NIH Chemical Genomics Center [NCGC]
NIH Molecular Libraries Probe Centers Network [MLPCN]
Assay Submitter (PI): Rui Zhao, University of Colorado Denver
Four microliters of reagent (25 nM GST-E1A, 25 nM CtBP-6x HIS) was dispensed in a 1536 well Greiner plates. Twenty-three nanoliter of test compounds (final concentration of 2.5 nM - 46 uM) and positive control E1A peptide inhibitor (final concentration of 0.14 nM - 4.6 uM) were added to the plates using the Kalypsys pintool equipped with a 1536 pin head. The plates was then incubated at room temperature for 2 hours followed by addition of 1 uL Alpha bead donor / acceptor mix (20 ug/mL final concentration). The assay plates were incubated for additional 1 hour at room temperature and protected from light. The AlphaScreen signal was obtained using the PerkinElmer EnVision plate reader using the 680 nm excitation and 520 - 620 nm emission filters. The data was normalized to the E1A peptide inhibitor for maximum inhibition and DMSO treated wells as negative control.
For `COc1cccc2c1C(=O)c1c(O)c3c(c(O)c1C2=O)C[C@@](O)(C(=O)CO)C[C@@H]3O[C@H]1C[C@H](N)[C@H](OC2CCCCO2)[C@H](C)O1` (stereo partly drawn), the Potency is 7.57 µM (active).
Then `COc1ccccc1N1CCN(CCc2c[nH]c3cc4c(cc23)OCO4)CC1`, with 13.5 µM (active); and `CC(N)[C@H](O)c1ccc(O)c(O)c1` (stereo partly drawn), with “inactive”.
In the case of `CCOc1cc2c(cc1OCC)-n1cccc1C(c1ccc(F)cc1)NC2` (stereo not drawn) it was “inactive”; in that of `COc1ccc(-c2cc(=NCCC(=O)O)c3cc(C)ccc3o2)cc1`, 10.7 µM (active).
Consider `O=C(O)CCCOc1ccc(Cl)cc1Cl`, for which the Potency result was “inactive”.
Then `O=C(Cc1ccccc1)c1ccccn1`, with 10.7 µM (active); and `O=C1NC(=O)N(c2ccc(Br)cc2)C(=O)/C1=C/c1ccsc1`, with “inactive”.
In the case of `Cc1c(C(=O)c2cccc3ccccc23)c2cccc3c2n1[C@H](CN1CCOCC1)CO3` it was “inactive”; in that of `C=C1C(=O)O[C@@H]2C[C@@H](C)[C@@H]3C=CC(=O)[C@@]3(C)[C@@H](OC(=O)CC(=O)O[C@H]3[C@@H]4C(=C)C(=O)O[C@@H]4C[C@@H](C)[C@@H]4C=CC(=O)[C@]43C)[C@H]12`, 8.49 µM (active).
Then `O=C1NC(=S)NC(=O)C1=Cc1ccc(Br)s1`, with “inactive”.
In the case of `COC(=O)C1=C(c2ccc(F)cc2OCc2ccccc2)C[C@@H]2CC[C@H]1N2C(=O)NCc1ccc(N(C)C)cc1`, the Potency is 10.7 µM (active).
Consider `Cc1nc2ccccc2c(=O)n1-c1ccc(Cl)cc1[N+](=O)[O-]`, for which the Potency result is “inactive”.
As to `CN(C)c1ccc(N=Nc2ccccc2)cc1`, the Potency is 4.78 µM (active).
Take `Cc1ccc(/C=C2\C(=O)NC(=S)N(c3cccc(F)c3)C2=O)o1`: the Potency entry was “inactive”.
Regarding `C=CCN1C(=O)/C(=C/c2ccc(Br)s2)C(=O)NC1=S`, the Potency result is “inactive”.
Then `CCOc1ccc(N2C(=O)/C(=C/c3ccc(C)o3)C(=O)NC2=S)cc1`, with “inactive”; and `COC(=O)C1=C(C)NC(C)=C(C(=O)OC)C1c1ccccc1[N+](=O)[O-]`, with 10.7 µM (active); and `O=C1NC(=O)N(c2ccc(Cl)cc2)C(=O)/C1=C\c1ccc(Sc2nc3ccccc3[nH]2)o1`, with “inactive”.
Regarding `Cc1cc(/C=C2\C(=O)NC(=O)N(c3ccc(Br)cc3)C2=O)c(C)n1-c1cc(C(=O)O)cc(C(=O)O)c1`, the Potency result is “inactive”.
In the case of `CN(C)S(=O)(=O)c1ccc(C(=O)NNc2nc(-c3ccccc3)c3cc(Br)ccc3n2)cc1` it was 8.49 µM (active).
Then `COC1C(O)C(C)OC(OC2C(Oc3cccc4c(O)c5c(=O)oc6ccc(C)c7c(=O)oc(c34)c5c67)OC(C)C(O)C2O)C1O` (stereo not drawn), with “inactive”; and `Cc1c(N=Nc2c(O)[nH]c(=O)[nH]c2=O)c(=O)n(-c2ccccc2)n1C`, with 2.13 µM (active); and `CCOC(=O)c1cc2c(cn1)[C@@H](CCO)NC2`, with “inactive”.
As to `Cc1ccc2c(C)c3ccc4ccccc4c3c[n+]2c1`, the Potency is 13.5 µM (active).
Then `CCOC(=O)CCCc1cc[c]([Sb](=[O])([OH])[OH])cc1`, with “inactive”; and `CNc1ccc2nc3ccccc3[n+](C)c2c1`, with 8.49 µM (active).
Then `CCC(COC(=O)c1cc(OC)c(OC)c(OC)c1)(c1ccccc1)N(C)C` (stereo not drawn), with “inactive”; and `C[C@H]1CCC[C@H](O)CCCCCc2cc(O)cc(O)c2C(=O)O1`, with “inactive”; and `CN(C)c1ccc(C=C2C=CC=C2)cc1`, with “inactive”.
In the case of `O=C(O)c1cc[c]([Sb](=[O])([OH])[OH])cc1[N+](=O)[O-]` it was “inactive”; in that of `N[C@@H](Cc1cc(I)c(O)c(I)c1)C(=O)O`, 8.49 µM (active).
`COC(=O)C1=C(c2cccc(OCc3ccccc3)c2)C[C@@H]2CC[C@H]1N2C(=O)NCCCc1ccccc1`: the Potency entry was “inactive”.
